Source: PubChem BioAssay (NCATS)
Inconclusive results are not listed. A call without a number means that no potency is given here. The source made the active and inactive calls. The call rests on the fitted dose curve; in most records, active means well fitted inhibition curve with a large enough effect; inconclusive means small, poorly fitted or top-dose-only effect; inactive means flat fitted curve, though single readings scatter.

Tests used:
[1] = target: Glutathione peroxidase 1 (Homo sapiens) (UniProt P07203); test: Primary qHTS Assay for Inhibitors of Recombinant Selenoprotein Glutathione Peroxidase 1 (GPX1) (AID 1845191); conditions: recombinant GPX1, GR-coupled NADPH fluorescence, 15 min; series mostly up to 48.8 µM
Sequence of Glutathione peroxidase 1 (Homo sapiens) (P07203 whole entry, looked up): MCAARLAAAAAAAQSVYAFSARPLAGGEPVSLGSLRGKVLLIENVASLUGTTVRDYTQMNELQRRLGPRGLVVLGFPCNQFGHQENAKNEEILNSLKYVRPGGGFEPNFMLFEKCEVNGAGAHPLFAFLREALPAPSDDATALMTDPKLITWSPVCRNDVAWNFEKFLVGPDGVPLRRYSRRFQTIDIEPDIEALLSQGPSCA
Summary of the method: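 GR-coupled readout: NADPH consumption tracked by fluorescence, ex 340/em 450 nm, at t=0 and after 15 min at RT. Final mix 10 nM GPX1, 1 mM GSH, 0.5 mM CHP, 0.5 mM NADPH, 100 nM GR, 0.01% BSA, following 30 min enzyme–compound preincubation.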

[2] = target: Phospholipid hydroperoxide glutathione peroxidase GPX4 (Homo sapiens) (UniProt P36969); test: Primary qHTS Assay for Inhibitors of Recombinant Selenoprotein Glutathione Peroxidase 4 (GPX4) (AID 1845192); conditions: recombinant GPX4, GR-coupled NADPH fluorescence, 15 min; series mostly up to 50 µM
Sequence of Phospholipid hydroperoxide glutathione peroxidase GPX4 (Homo sapiens) (P36969 whole entry, looked up): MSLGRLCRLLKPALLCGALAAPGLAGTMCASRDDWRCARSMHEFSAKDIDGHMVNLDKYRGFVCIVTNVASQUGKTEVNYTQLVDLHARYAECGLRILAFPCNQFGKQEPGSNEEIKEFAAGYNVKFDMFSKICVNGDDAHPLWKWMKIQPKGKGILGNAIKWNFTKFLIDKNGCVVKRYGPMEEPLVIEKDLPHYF
Summary of the method: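 Steps: GPX4 plus compound, 30 min RT; add GR/GSH/NADPH master mix; start with cumene hydroperoxide; read 340/450 nm fluorescence at 0 and 15 min. Finals were 200 nM GPX4, 1 mM GSH, 0.5 mM CHP, 0.5 mM NADPH, 100 nM GR.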
Further: nearly all actives have a fitted effect of over 65% in size.

**Q.** NC1CCN(O)C1=O (stereo unspecified) was tested. Which Potency [1] did it give?
**A.** inactive

**Q.** What about the Potency [2] of the same compound?
**A.** inactive

**Q.** Which results are given for CCN(c1nc(N)c(C(=O)N=C(N)N)nc1Cl)C(C)C?
**A.** Potency [1]: inactive; Potency [2]: inactive

**Q.** For CN[C@H](CC(=O)O)C(=O)O, which Potency [1] is on record?
**A.** inactive

**Q.** And the Potency [2]?
**A.** inactive

**Q.** N[C@H]1CONC1=O was tested. Which Potency [1] did it give?
**A.** inactive

**Q.** What about the Potency [2] of the same compound?
**A.** inactive

**Q.** With COc1cc(/C=C(\C#N)C(=O)Nc2nnc(C(F)(F)F)s2)ccc1OCc1ccc(C(F)(F)F)cc1C(F)(F)F as the compound, how does the Potency [1] read?
**A.** inactive

**Q.** And the Potency [2]?
**A.** inactive

**Q.** C/C(=C\c1ccc(C(=O)O)cc1)c1ccc2c(c1)C(C)(C)CCC2(C)C was tested. Which Potency [1] did it give?
**A.** inactive

**Q.** What about the Potency [2] of the same compound?
**A.** inactive

**Q.** NC[C@@H]1O[C@H](c2ccccc2)Cc2c1ccc(O)c2O was tested. Which Potency [1] did it give?
**A.** inactive

**Q.** What about the Potency [2] of the same compound?
**A.** inactive

**Q.** With CSC(=N)N as the compound, how does the Potency [1] read?
**A.** inactive

**Q.** And the Potency [2]?
**A.** inactive

**Q.** Which results are given for C[C@@H](NCCc1ccc(O)cc1)[C@@H](O)c1ccc(O)cc1?
**A.** Potency [1]: inactive; Potency [2]: inactive

**Q.** Which results are given for Cn1ccnc1?
**A.** Potency [1]: inactive; Potency [2]: inactive

**Q.** For COc1cc(CC(=O)O)ccc1O, which Potency [1] is on record?
**A.** inactive

**Q.** What about the Potency [2] of the same compound?
**A.** inactive

**Q.** Which Potency [1] does the source give for OCC1NCC(O)C(O)C1O (stereo unspecified) here?
**A.** inactive

**Q.** What about the Potency [2] of the same compound?
**A.** inactive

**Q.** With C=C1C(=O)O[C@@H]2[C@H]3O[C@]3(C)CCC=C(C)CC[C@@H]12 as the compound, how does the Potency [1] read?
**A.** inactive

**Q.** And the Potency [2]?
**A.** inactive
